A short description of experiment [1]: E. coli DRC41 culture turbidity changes, primary screen, E. coli filamentation inducer project, strain DRC41, OD650, 48 h (AID 1152).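 Also: E. coli MC1000 strain DRC41 lacking acrAB efflux pump and sulA.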 To be noted: E. coli DRC41 (acrAB sulA), higher = more signal, called active from +8 up or from −8 down.
The nature of experiment [2]: small-molecule binders of probe aLefty1, primary screen, biochemical, small-molecule microarray, 635/667 nm fluorescence (AID 1153).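 Also: score merges spot fluorescence with signal-to-noise ratio from the scanned slide images.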 To be noted: higher = more signal.
Experiment [3] can be described thus: PSAC antagonists in infected red cells, primary screen, cell-based, P. falciparum Indochina, OD700, 1 h (AID 1154). To be noted: P. falciparum Indochina infected RBC osmotic lysis, higher = more signal, called active from +8 up or from −8 down.
Experiment [4] can be described thus: PSAC antagonists in infected red cells, primary screen, cell-based, P. falciparum Indochina, OD700, 2 h (AID 1155).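 Also: lysis reports solute entry through the parasite surface anion channel PSAC; channel blockers reduce lysis of infected cells.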 Conditions: P. falciparum Indochina infected erythrocytes, osmotic lysis OD700; higher = more signal, called active from +8 up or from −8 down.
Experiment [5] is described as follows: osmotic lysis modulators in infected erythrocytes, primary screen, PSAC antagonist project, cell-based, P. falciparum Indochina, OD700, 3 h (AID 1156). To be noted: higher = more signal, called active from +8 up or from −8 down.
Experiment [6] is described as follows: PSAC antagonists in infected red cells, primary screen, cell-based, P. falciparum Indochina, OD700, 18 h (AID 1157). Conditions: P. falciparum Indochina infected erythrocytes, osmotic lysis OD700, 18 h; higher = more signal, called active from +8 up or from −8 down.
Experiment [7] can be described thus: modulators of S6 phosphorylation in cells, primary screen, cell-based, A549, cytoblot, luminescence, serum-stimulated (AID 1158).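 Also: serum-stimulated A549 lung adenocarcinoma cells; signal is phosphorylated S6 detected by cytoblot immunostaining with HRP secondary.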 To be noted: A549 phospho-S6 cytoblot, 5 h, higher = more signal.
The target of experiment [8] is NADPH oxidase 2 (Homo sapiens) (UniProt P04839). Briefly: NOX2-dependent H2O2 signal modulators, primary screen, NOX inhibitor project, cell-based, HEK293-NOX2, PMA-stimulated, Amplex Red fluorescence (AID 1159). Also: test concentration not given here. Conditions: 45 min, higher = more signal, called active from +8 up or from −8 down.
Chain of NADPH oxidase 2 (Homo sapiens) (P04839 whole entry, looked up): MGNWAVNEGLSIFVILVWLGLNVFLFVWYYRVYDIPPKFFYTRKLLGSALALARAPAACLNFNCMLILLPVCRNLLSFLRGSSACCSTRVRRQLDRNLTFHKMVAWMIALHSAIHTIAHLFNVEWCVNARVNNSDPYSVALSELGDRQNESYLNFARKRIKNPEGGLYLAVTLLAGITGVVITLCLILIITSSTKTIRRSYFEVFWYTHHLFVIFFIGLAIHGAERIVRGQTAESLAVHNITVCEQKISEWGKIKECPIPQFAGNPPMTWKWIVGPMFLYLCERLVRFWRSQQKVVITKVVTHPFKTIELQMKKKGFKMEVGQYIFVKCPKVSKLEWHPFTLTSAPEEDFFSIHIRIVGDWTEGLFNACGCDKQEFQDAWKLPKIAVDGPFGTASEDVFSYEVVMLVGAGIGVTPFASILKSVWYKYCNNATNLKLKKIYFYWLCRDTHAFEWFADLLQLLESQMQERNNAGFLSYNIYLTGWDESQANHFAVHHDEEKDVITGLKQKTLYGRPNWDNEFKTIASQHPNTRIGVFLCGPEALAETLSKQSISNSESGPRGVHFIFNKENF
The target of experiment [9] is NADPH oxidase 4 (Homo sapiens) (UniProt Q9NPH5). The experiment is described as follows: NOX4-dependent H2O2 signal modulators, primary screen, NOX inhibitor project, cell-based, HEK293-NOX4, tetracycline-induced, Amplex Red fluorescence (AID 1160). To be noted: 45 min, higher = more signal, called active from +8 up or from −8 down.
Chain of NADPH oxidase 4 (Homo sapiens) (Q9NPH5 whole entry, looked up): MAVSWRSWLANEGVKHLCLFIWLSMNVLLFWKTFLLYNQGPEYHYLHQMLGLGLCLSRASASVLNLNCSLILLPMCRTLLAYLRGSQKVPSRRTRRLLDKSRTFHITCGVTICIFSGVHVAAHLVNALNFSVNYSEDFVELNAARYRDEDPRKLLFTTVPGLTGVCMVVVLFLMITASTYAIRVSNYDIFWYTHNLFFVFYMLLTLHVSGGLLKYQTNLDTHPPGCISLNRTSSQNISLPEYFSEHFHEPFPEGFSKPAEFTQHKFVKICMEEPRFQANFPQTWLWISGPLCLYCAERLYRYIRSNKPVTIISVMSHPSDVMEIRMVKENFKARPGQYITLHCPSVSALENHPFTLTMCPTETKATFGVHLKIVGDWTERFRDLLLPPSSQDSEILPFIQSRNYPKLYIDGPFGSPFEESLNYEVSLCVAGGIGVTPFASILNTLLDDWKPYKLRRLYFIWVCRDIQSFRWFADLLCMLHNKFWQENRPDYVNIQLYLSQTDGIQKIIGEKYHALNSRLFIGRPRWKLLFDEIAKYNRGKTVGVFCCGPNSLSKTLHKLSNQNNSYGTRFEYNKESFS
In experiment [10] the target is NADPH oxidase 5 (Homo sapiens) (UniProt Q96PH1). The experiment is described as follows: NOX5-dependent H2O2 signal modulators, primary screen, NOX inhibitor project, cell-based, HEK293-NOX5, Amplex Red fluorescence (AID 1161). To be noted: HEK293-NOX5, ionomycin, 45 min, higher = more signal.
Chain of NADPH oxidase 5 (Homo sapiens) (Q96PH1 whole entry, looked up): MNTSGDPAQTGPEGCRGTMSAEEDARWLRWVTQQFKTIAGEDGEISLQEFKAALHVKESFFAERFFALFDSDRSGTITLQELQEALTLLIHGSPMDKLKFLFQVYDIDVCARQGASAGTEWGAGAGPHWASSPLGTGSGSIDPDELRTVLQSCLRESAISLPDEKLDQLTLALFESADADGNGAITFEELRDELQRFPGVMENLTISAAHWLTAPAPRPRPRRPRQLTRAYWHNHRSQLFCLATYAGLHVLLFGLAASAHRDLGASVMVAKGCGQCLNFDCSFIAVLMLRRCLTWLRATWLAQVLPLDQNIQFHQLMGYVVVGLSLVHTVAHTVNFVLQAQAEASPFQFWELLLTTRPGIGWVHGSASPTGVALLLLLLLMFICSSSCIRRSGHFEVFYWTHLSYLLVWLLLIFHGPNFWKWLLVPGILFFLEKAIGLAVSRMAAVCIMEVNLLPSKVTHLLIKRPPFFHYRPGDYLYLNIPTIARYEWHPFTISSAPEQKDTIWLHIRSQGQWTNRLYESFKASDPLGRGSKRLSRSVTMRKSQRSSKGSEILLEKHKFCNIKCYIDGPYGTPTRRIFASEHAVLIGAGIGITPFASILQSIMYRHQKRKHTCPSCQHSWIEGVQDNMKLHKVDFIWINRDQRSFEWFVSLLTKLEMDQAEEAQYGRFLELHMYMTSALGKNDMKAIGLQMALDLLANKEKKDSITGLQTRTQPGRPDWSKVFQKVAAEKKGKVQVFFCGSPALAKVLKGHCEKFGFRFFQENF

Structures are written as SMILES. “And” between values parts separate entries of the source, which are not always exact repeats. Equal entries are not always repeated. The source made the active and inactive calls.

For `COC(=O)[C@@]1(Cc2ccccc2)[C@H]2c3cc(C(=O)N(C)C)n(Cc4ccc(C)c(F)c4F)c3C[C@H]2CN1C(=O)c1ccccc1`, the z-score in experiment [1] was -1.18 (inactive) and -1.91 (inactive); in experiment [3], 2.54 (inactive) and 4.12 (inactive); in experiment [4], -0.6 (inactive) and 1.2 (inactive); in experiment [5] it was 0.425 (inactive) and 0.306 (inactive); in [6], -1.34 (inactive) and 1.21 (inactive); in [7], 1.16 and 0.782. For the same compound, the z-score was -3.14 (inactive) and 0.452 (inactive) in [8]; -4.83 (inactive) and -1.66 (inactive) in [9]; -5.5 and -1.88 in experiment [10]. The composite z-score in experiment [2] was 0.476 and 0.712.

As to `CCOC(=O)[C@H](CC(C)C)NC(=O)CCC1CC(OC(=O)NCc2cccc3ccccc23)CC2(CCCC(COC(=O)NCc3ccccc3)O2)O1` (stereo not given in full), the z-score in experiment [1] is -0.42 (inactive); in [3], 0.56 (inactive); in [4], -0.166 (inactive); in [5], -1.33 (inactive); in [6], 0.097 (inactive); in experiment [7], -0.194. In addition, the z-score in experiment [8] is 0.209 (inactive); in experiment [9], 0.0251 (inactive); in [10], 0.281. The composite z-score in experiment [2] was -0.393.

Regarding `C[N+](C)(C)CCCCNC(=O)[C@H]1C[C@H]2C(=O)N[C@@H](CCCC[N+](C)(C)C)C(=O)N2[C@H]1c1cccc(OCCO)c1`, the z-score in experiment [1] is -0.398 (inactive) and -0.737 (inactive); in [3] it was 1.37 (inactive) and 2.16 (inactive); in experiment [4] it was 0.244 (inactive) and 0.944 (inactive); in [5], -0.706 (inactive) and 0.0108 (inactive); in [6], 0.155 (inactive) and 0.23 (inactive); in [7], 0.2 and -0.314. In addition, the z-score is -0.187 (inactive) and -1.8 (inactive) in experiment [8]; -0.217 (inactive) and -0.934 (inactive) in experiment [9]; 0.0197 and 0.0552 in experiment [10]. In experiment [2], the composite z-score was 0.266 and -0.483.

For `CCOC(=O)[C@@H]1CC2O[C@]23C[C@@H]1C(=O)N1CCC[C@@H]1[C@H]3O[Si](C)(C)C(C)(C)C` (stereo not given in full), the z-score was -1.1 (inactive) and -0.757 (inactive) in experiment [1]; 0.827 (inactive) and -0.309 (inactive) in experiment [3]; -0.168 (inactive) and 0.0095 (inactive) in experiment [4]; -0.03 (inactive) and -0.708 (inactive) in experiment [5]; 0.134 (inactive) and -0.162 (inactive) in experiment [6]; -0.111 and -0.206 in experiment [7]. Moreover, the z-score in [8] is 0.937 (inactive) and 0.661 (inactive); in experiment [9], 0.147 (inactive) and 5.07 (inactive); in experiment [10], -2.39 and -0.882. For the same compound, in experiment [2], the composite z-score is -0.229 and -0.255.

As for `Cc1cc2c(nc1C)CCCN2CC(C)ON=C[C@@H](C)[C@H](OCc1ccccc1)C(C)C` (stereo not given in full), the z-score was -0.434 (inactive) in experiment [1]; 0.376 (inactive) in [3]; -0.0677 (inactive) in experiment [4]; -0.108 (inactive) in [5]; 0.294 (inactive) in experiment [6]; -0.775 in experiment [7]. In addition, the z-score in experiment [8] is 0.231 (inactive); in [9], -0.217 (inactive); in [10], 0.00713. Further, the composite z-score in [2] is -0.0984.

For the compound `COC(=O)[C@@]1(Cc2ccc(OC)cc2)[C@H]2c3cc(C(=O)N(C)C)n(Cc4ccc(O)c(OC)c4)c3C[C@H]2CN1C(=O)c1ccccc1`, the z-score in experiment [1] was -0.583 (inactive) and -1.09 (inactive); in experiment [3], 7.35 (inactive) and 6.71 (inactive); in experiment [4] it was 0.45 (inactive) and 1.11 (inactive); in experiment [5], 2.07 (inactive) and 1.63 (inactive); in experiment [6], 0.642 (inactive) and 1.38 (inactive); in experiment [7], 0.217 and 0.749. Besides, the z-score in experiment [8] was -1.99 (inactive) and 0.285 (inactive); in experiment [9], -6.68 (inactive) and 1.16 (inactive); in [10], -5.69 and -0.509. Besides, the composite z-score in experiment [2] was 0.0913 and 0.661.

Consider `C[C@@H]1CN2[C@@H](CC[C@@H](C)[C@@H]2c2ccc(Br)cc2)C(=O)O1`, for which the z-score is -1.42 (inactive) and 0.0426 (inactive) in [1]; 0.169 (inactive) and -0.313 (inactive) in [3]; 0.279 (inactive) and -1.09 (inactive) in [4]; -0.425 (inactive) and -0.16 (inactive) in experiment [5]; 0.125 (inactive) and -1.18 (inactive) in [6]; -0.0649 and 1.61 in experiment [7]. Also, the z-score in experiment [8] is 1.55 (inactive) and -0.12 (inactive); in experiment [9], -1 (inactive) and 0.168 (inactive); in experiment [10], 0.0337 and 0.614. In experiment [2], the composite z-score was 0.0367 and -0.275.

As for `CO[C@H]1COC(=O)CC=C[C@@H](C)COC(=O)[C@@H](OCc2ccccc2)C=C[C@@H]1C`, the z-score is 1.08 (inactive) in experiment [1]; 1 (inactive) in experiment [3]; -0.104 (inactive) in experiment [4]; 0.362 (inactive) in [5]; -0.0412 (inactive) in [6]; 0.21 in [7]. Also, the z-score was 0.46 (inactive) in experiment [8], 1.19 (inactive) in [9] and 0.308 in [10]. Moreover, in experiment [2], the composite z-score is -0.334.

On to `C=CCN(Cc1ccccc1)C(=O)C(c1cccs1)N(C(=O)/C=C\C(=O)O)c1c(Cl)cccc1CO` (stereo not given), for which the z-score in [1] is -0.608 (inactive) and -0.244 (inactive); in experiment [3], -0.152 (inactive) and -0.0214 (inactive); in experiment [4], 0.0805 (inactive) and 0.266 (inactive); in experiment [5], 0.617 (inactive) and -0.39 (inactive); in [6], 0.306 (inactive) and 0.109 (inactive); in [7] it was 0.0278 and -0.193. Moreover, the z-score was -0.0842 (inactive) and 0.208 (inactive) in [8]; -0.662 (inactive) and -0.417 (inactive) in experiment [9]; 0.0528 and 0.284 in experiment [10]. The composite z-score in [2] is -0.855 and -0.191.
